USP7 block = inhibitors of human USP7 deubiquitinase; purified USP7, Ub-rhodamine cleavage fluorescence; inhibition, % at 20 µM; 47,000 tested, 0.3% active
UCHL1 inh = blocks human UCHL1 ubiquitin-rhodamine cleavage | purified UCHL1, Ub-rhodamine cleavage fluorescence | AID 1645859 | P09936 | inhibition, % at 20 µM | 47,000 tested, 0.2% active
USP10 block = blocks human USP10 ubiquitin-rhodamine cleavage. Q14694. purified USP10, Ub-rhodamine fluorescence, 60 min. inhibition, % at 20 µM. 47,000 tested, 1.1% active
USP8 inh = human USP8 deubiquitinase inhibition; AID 1645853; 47,000 tested, 4.2% active; inhibition, % at 20 µM; P40818; purified USP8, Ub-rhodamine cleavage fluorescence, 30 min
USP17 inh = blocks human USP17 ubiquitin-rhodamine cleavage; 47,000 tested, 6.5% active; inhibition, % at 50 µM; A8MUK1; purified USP17, Ub-rhodamine cleavage fluorescence, 3 h; AID 1645855
USP30 inh = human USP30 deubiquitinase inhibition; Q70CQ3; purified USP30, Ub-rhodamine cleavage fluorescence; inhibition, % at 25 µM; 47,000 tested, 5.3% active; AID 1645860
* hit, by the source's call. Sampled rows, rich in hits. Any-hit rate of the full collection: about 13%. Rule as the data show it: active = inhibition above about 30%; inactive = the rest.

For Cc1ccc2c(c1)n(S(=O)(=O)c1ccc(F)cc1)c(=O)n2S(=O)(=O)c1ccc(F)cc1 the results were USP7 block 6, UCHL1 inh 5, USP10 block 5, USP8 inh 26, USP17 inh 33* and USP30 inh 35*.
O=C(NCc1cccc(F)c1)NC1CCN(c2ccccc2)C1=O (configuration not stated) was read as USP7 block 2, UCHL1 inh -1, USP10 block 3, USP8 inh 14, USP17 inh 44* and USP30 inh 20.
Screening O=c1[nH]c(C2CCN(S(=O)(=O)c3ccc(S(=O)(=O)NC4CCCCC4)cc3)CC2)nc2c1nnn2Cc1c(Cl)cccc1Cl returned USP7 block 20, UCHL1 inh 7, USP10 block 42*, USP8 inh 40*, USP17 inh 10 and USP30 inh 50*.
Screening CC1CCC2C(C)(C)C(O)CCC2(C)C12Cc1c(cc3c(c1O)CN(CCCCC(=O)O)C3=O)O2 (configuration not stated) returned USP7 block 0, UCHL1 inh -14, USP10 block -16, USP8 inh -63, USP17 inh 49* and USP30 inh -38.
COc1ccc(Nc2cc(C(=O)NCc3cccnc3)c3ccccc3n2)cc1OC was read as USP7 block 6, UCHL1 inh -7, USP10 block 2, USP8 inh 6, USP17 inh 40* and USP30 inh 14.
Screening COc1cccc2c(C)nc(NC3=NCN(CCc4ccccc4)CN3)nc12 returned USP7 block 7, UCHL1 inh 0, USP10 block -3, USP8 inh 11, USP17 inh 0 and USP30 inh 33*.
O=C(NCc1ccccc1)Nc1cccc2ccccc12 was read as USP7 block -11, UCHL1 inh 2, USP10 block 10, USP8 inh 95*, USP17 inh 84* and USP30 inh -5.
For O=C(COc1ccc(F)cc1)Nc1cnc(-c2cccc(Cl)c2)nc1 the results were USP7 block 0, UCHL1 inh -3, USP10 block -7, USP8 inh 18, USP17 inh -64 and USP30 inh -247.
For Cn1cncc1-c1nnc([C@H]2CCN(Cc3cccc(C#N)c3)C2)o1 the results were USP7 block -16, UCHL1 inh -2, USP10 block -2, USP8 inh -17, USP17 inh -34 and USP30 inh 2.
Cc1ccc(-c2ncc(NC(=O)COc3cccc(C)c3)cn2)cc1 was read as USP7 block 3, UCHL1 inh -5, USP10 block -5, USP8 inh 30*, USP17 inh -12 and USP30 inh -69.
Cc1ccc2[nH]c(=O)c(CN(CC3CCCO3)S(=O)(=O)c3ccccc3)cc2c1 (configuration not stated) was read as USP7 block 10, UCHL1 inh 7, USP10 block 1, USP8 inh -73, USP17 inh 53* and USP30 inh 37*.
CCCc1ccc(S(=O)(=O)NCc2ccccc2F)cc1 was read as USP7 block 2, UCHL1 inh 6, USP10 block 8, USP8 inh 6, USP17 inh 21 and USP30 inh 15.
`COc1cccc(CN2C[C@H]3N(C)C(=O)c4ccccc4C(=O)[C@@]3(C)C2)c1` gave USP7 block 2, UCHL1 inh 0, USP10 block -1, USP8 inh 18, USP17 inh 0 and USP30 inh -14.
For CCc1nc(SCC(=O)Nc2cc(Cl)ccc2C)c2oc3ccccc3c2n1 the results were USP7 block 12, UCHL1 inh 4, USP10 block 20, USP8 inh 26, USP17 inh 54* and USP30 inh 68*.
Screening Cc1ccc(C2CC(=O)Nc3c2c(C)nn3-c2ccc3nnc(C)n3n2)cc1 (configuration not stated) returned USP7 block -13, UCHL1 inh 2, USP10 block 0, USP8 inh 4, USP17 inh 4 and USP30 inh 35*.
`O=c1c2cnc(N3CCCCC3)nc2ccn1CCc1ccccc1` gave USP7 block 28, UCHL1 inh 6, USP10 block 7, USP8 inh 17, USP17 inh 85* and USP30 inh 28.
O=C(O)c1nccnc1C(=O)N1CCc2ccccc2C1 was read as USP7 block -12, UCHL1 inh 6, USP10 block 16, USP8 inh 91*, USP17 inh 78* and USP30 inh 8.
Screening Cn1c(=O)c2c(C(=O)Nc3cccc(Cl)c3)cc(=O)n(C)c2n(C)c1=O returned USP7 block 2, UCHL1 inh 0, USP10 block -5, USP8 inh 9, USP17 inh 0 and USP30 inh -6.
Screening CC[C@H]1OC(=O)C[C@@H](O)[C@H](C)[C@@H](O[C@H]2CC(N(C)C)[C@H](O[C@H]3CC(C)(O)[C@@H](O)C(C)O3)C(C)O2)[C@@H](CC=O)C[C@@H](C)C(=O)/C=C/[C@@]2(C)O[C@@H]2[C@H]1CO[C@@H]1OC(C)[C@@H](O)C(OC)C1OC (some centres not stated) returned USP7 block 0, UCHL1 inh 0, USP10 block -6, USP8 inh -4, USP17 inh -8 and USP30 inh -12.
For Cc1ccc2c(c1)N(Cc1ccc(Cl)cc1)C(=O)CCS2 the results were USP7 block -38, UCHL1 inh 3, USP10 block 7, USP8 inh 11, USP17 inh 24 and USP30 inh 30*.
For COc1ccc(Cl)cc1NC(=O)Cn1c(=O)cc(C)c2c(C)nn(-c3ccccc3)c21 the results were USP7 block 3, UCHL1 inh 0, USP10 block 14, USP8 inh 2, USP17 inh 56* and USP30 inh 25.
`O=C(c1ccc(OCC2CCCN(C(=O)c3ccc(F)cc3F)C2)cc1)N1CCOCC1` (configuration not stated) gave USP7 block 2, UCHL1 inh 0, USP10 block 1, USP8 inh 1, USP17 inh 1 and USP30 inh 5.
For COc1ccc(C2CNCCN2C(=O)CCc2c(C)noc2C)cc1 (configuration not stated) the results were USP7 block -3, UCHL1 inh 0, USP10 block 1, USP8 inh 9, USP17 inh 3 and USP30 inh -4.
`Cc1nc(SCC(=O)Nc2ccc(Cl)c(Cl)c2)c2oc3ccccc3c2n1` gave USP7 block 6, UCHL1 inh 4, USP10 block 4, USP8 inh 5, USP17 inh 12 and USP30 inh 9.
For Cc1cccc(N2CCN(C(=O)Cn3cc(-c4ccccc4)oc3=O)CC2)c1 the results were USP7 block 1, UCHL1 inh -4, USP10 block -2, USP8 inh 14, USP17 inh -13 and USP30 inh -24.
CCOc1ccc(S(=O)(=O)Nc2ccc[nH]c2=O)cc1 was read as USP7 block 2, UCHL1 inh 3, USP10 block 1, USP8 inh 9, USP17 inh 87* and USP30 inh -1.
Screening Cc1nc(-c2ccc3c(c2)OCCCO3)cs1 returned USP7 block -7, UCHL1 inh 1, USP10 block 1, USP8 inh 6, USP17 inh 6 and USP30 inh 10.

From PubChem
